Source: PubChem BioAssay (National Center for Advancing Translational Sciences (NCATS))
A selection: hits, their analogues and other compounds. The true share with any hit is near 10%.
LMNA splice mod: LMNA splicing modulation; 200,000 compounds, 0.01% hits; Potency, µM (doses to about 46.1 µM), hits mostly inhibitors; HeLa LMNA splicing GFP/RFP minigene ratio, 48 h; AID 1487; active = well fitted inhibition curve with a large enough effect in the signal ratio, with a control signal flat, not every such curve was filed as active; inconclusive = small, poorly fitted or top-dose-only effect, or effect the other way, or a change in a side signal; the % refers to the signal ratio
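S3 HeLa cells stably expressing lamin A-EGFP splicing minigene plus DsRed2, 600 cells/well, 48 h compound exposure at 37C. Laser-scanning cytometry; analysed as GFP (500-530 nm)/RFP (575-640 nm) total intensity ratio; 0.5% DMSO vehicle.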
HPGD inh: inhibitors of human 15-hydroxyprostaglandin dehydrogenase (HPGD). Potency, µM, hits mostly inhibitors. 150,000 compounds, 4.3% hits. purified HPGD, NADH fluorescence kinetic, PGE2 substrate. P15428
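20 nM HPGD preincubated 15 min at room temperature with compound in 50 mM Tris-HCl pH 8, 0.01% Tween 20. Started with 1 mM NAD+ and 30 uM prostaglandin E2; NADH fluorescence (360/450 nm) read 5 times over 30-s intervals, last minus first.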
PNC inhibitor: inhibitors of perinucleolar compartment assembly. 140,000 compounds, 3.1% hits. PC3M PTB-GFP, PNC prevalence imaging, 16 h; active compounds read low. activity change (PNC), negative = inhibition, % at 10 µM;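 active = readout at or below -70, meaning at least 70% loss of cells showing the perinucleolar compartment, a nuclear body marking cancer cells; inconclusive = readout between -30 and a set limit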
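Compounds are pinned in duplicate onto adhered PC3M cells stably expressing GFP-tagged PTB and incubated 16 h at 37 C. Cells are then fixed, nuclei stained with Hoechst, and PNC-positive cells counted.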
ALDH1A1 block: inhibitors of human aldehyde dehydrogenase 1A1. Potency, µM (series often up to 75.3 µM), usual class: inhibitors. P00352. AID 1030. Purified ALDH1A1, NADH fluorescence, propionaldehyde substrate. 220,000 compounds, 7.3% hits
Target sequence (P00352 whole entry, looked up): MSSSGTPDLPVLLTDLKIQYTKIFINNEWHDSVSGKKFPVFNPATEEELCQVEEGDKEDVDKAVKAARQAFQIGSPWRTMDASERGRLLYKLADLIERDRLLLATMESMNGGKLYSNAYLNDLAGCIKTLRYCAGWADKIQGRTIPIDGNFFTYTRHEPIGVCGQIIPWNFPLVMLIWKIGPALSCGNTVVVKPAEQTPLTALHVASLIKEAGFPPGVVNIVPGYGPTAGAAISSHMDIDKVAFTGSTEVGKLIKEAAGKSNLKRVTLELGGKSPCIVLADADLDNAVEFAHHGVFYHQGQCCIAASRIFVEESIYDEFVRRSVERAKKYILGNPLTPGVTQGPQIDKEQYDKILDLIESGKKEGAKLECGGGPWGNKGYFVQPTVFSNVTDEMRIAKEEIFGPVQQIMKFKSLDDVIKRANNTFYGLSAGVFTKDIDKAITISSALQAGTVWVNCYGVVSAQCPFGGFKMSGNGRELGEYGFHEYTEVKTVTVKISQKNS
12-hLO inh: blocks human 12-lipoxygenase activity; 150,000 compounds, 0.12% hits; Potency, µM (doses to about 57.1 µM), hits mostly inhibitors; purified 12-hLO, xylenol orange hydroperoxide absorbance; active = well fitted inhibition curve with a large enough effect; inconclusive = small, poorly fitted or top-dose-only effect; note: nearly all actives have a fitted effect of over 55% in size
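Lipoxygenase turnover measured by absorbance at 573 and 405 nm after Fe-XO development. Human 12hLO 150 nM, arachidonate 40 uM, pH 7.0 Hepes buffer with detergent; 15 min compound preincubation, 30 min reaction.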
A number is an active result; n = inactive; u = inconclusive; x = no result given; [ ] = remark or other dose. Unless noted, calls come from the whole dose curve; as a rule, active = well fitted inhibition curve with a large enough effect (not every such curve was filed as active); inconclusive = small, poorly fitted or top-dose-only effect, or another doubt; inactive = no such curve, though single readings can be large or run the other way.

SMILES | LMNA splice mod | HPGD inh | PNC inhibitor | ALDH1A1 block | 12-hLO inh
N=c1c2c(-c3ccccc3)c(-c3ccccc3)n(Cc3ccco3)c2ncn1CCCn1ccnc1 | u | n | -98 | n | n
O=C(NC(c1ccccc1)c1ccccn1)c1cccc([N+](=O)[O-])c1 (stereo unspecified) | x | x | x | 14µM | x
Cc1cccc(Sc2c([N+](=O)[O-])ncn2C)c1 | n | 5µM | n | n | n
Cc1ccc(CCNC(=O)C2CCC(CNc3c(N4CCCC4)c(=O)c3=O)CC2)cc1 (stereo unspecified) | n | 25µM | n | n | n
CCCCNC(=O)CSc1nnc(-c2ccc(S(=O)(=O)N3CCCC3)cc2)n1C | n | n | -100.0 | n | n
COc1ccc(S(=O)(=O)N(C)c2ccc(OCC(=O)Nc3cc(C)on3)cc2)cc1 | u | n | -97.0 | u | n
CCN=C(NCC)SC1CC(=O)N(c2ccc(OCC)cc2)C1=O (stereo unspecified) | x | x | x | n | x
COC(=O)CSc1ncnc2c1sc1nc3c(cc12)COC(C)(C)C3 | x | x | x | 1.4µM | x
S=c1[nH]nc(CNc2cccc(Cl)c2)o1 | x | x | x | 31.6µM | x
FC(F)(F)c1ccccc1-c1ccc2ncnc(NCc3cccnc3)c2c1 | n | x | x | n | x
CCOC(=O)Cn1c(=O)oc2cc(S(=O)(=O)Nc3cc(Cl)ccc3OC)ccc21 | n | n | -97 | u | n
O=C(CC(=O)c1ccccc1O)c1cccc(F)c1 | u | 20µM | n | n | u
COc1cccc(NC(=O)N2CCN(c3nnnn3-c3ccccc3)CC2)c1 | n | x | x | 6.3µM | x
Cc1cc(N2CCN(S(=O)(=O)c3ccc(Br)cc3)CC2)n2ncnc2n1 | n | x | x | n | x
Cc1ccc(NC(=O)CN2C(=O)CCc3ccccc32)cc1C | n | x | x | x | x
C=C(C)C(=O)NNc1ccccc1 | n | x | x | 22µM | x
N#C/C(=C\c1cn(Cc2ccc(C#N)cc2)c2ccccc12)C(=O)NCc1cccs1 | n | n | -116 | n | n
COc1cc(/C=N/N2C(=O)C3C4C=CC(CC4)C3C2=O)ccc1O (stereo unspecified) | x | x | x | 14µM | x
C=C(Nc1ccc(OCC)cc1)Nc1ccc(OCC)cc1 | u | n | x | n | n[0.00818 µM]
C=CCc1c(C)nc(SC)nc1Nc1ccc(C(=O)O)cc1 | n | n | u | n | n
Cc1ccc(C(=O)NNC(=O)c2ccc(C)cc2)cc1 | n | x | x | n | x
COc1ccccc1CN1CC[C@@]2(CCCN(S(C)(=O)=O)C2)C1 | x | n | x | n | n
CCOc1ccc(NC(=O)c2ccc3nc(Cc4ccccc4)oc3c2)cc1 | n | x | x | x | x
O=C(CNC(=S)N(Cc1ccccc1)Cc1ccccc1F)NCCc1ccccc1 | n[9.22 µM] | x | x | u | x
Cc1ccccc1N1CCN(C(=S)c2ccc(-c3cccc([N+](=O)[O-])c3)o2)CC1 | u | x | x | 8.9µM | x
SMILES | LMNA splice mod | HPGD inh | PNC inhibitor | ALDH1A1 block | 12-hLO inh
CCCC(=O)Nc1ccc(NC(=O)C2CC2)cn1 | n | n | n | n | n
COc1cc(OC)c(NC(=O)CSC2=Nc3ccccc3N=C(c3ccc(F)cc3)C2)cc1Cl | n | x | x | x | x
CCOC(=O)c1cc(NC(=O)Nc2ccccc2OC)c(C)nc1C | n | n | -81 | n | n
COc1ccc(C2C(C(=O)N3CC(C)CC(C)C3)c3ccccc3C(=O)N2C)cc1 (stereo unspecified) | n | n | n | n | n
COc1ccc(-c2csc3c2[N+]2=CCC=C2C3=O)cc1 | x | n | x | n[13.5 µM] | n[11.4 µM]
COC(=O)c1sccc1S(=O)(=O)N(CC(=O)NCc1ccc(F)cc1)c1ccc(C)c(C)c1 | n | x | x | x | x
COc1cccc(N/C(SCc2ccccc2Cl)=C(/C#N)C(=O)NCc2cccs2)c1 | n | n | -125 | n | n
Cc1ccn2c(C(=O)N/N=C\c3cccs3)c(C)nc2c1 | n | n | u | u | n
CC(C)(C)OC(=O)N1CCC(c2c(C(=O)N3CCN(c4ccccn4)CC3)cnn2-c2ccc(F)cc2)CC1 | n | x | x | x | x
O=C(c1cc(-c2ccco2)on1)N1CCN(c2ccccc2)CC1 | u | n | n | 14.1µM | n
O=C(CSc1nnc(-c2ccccc2Cl)o1)N1CCCCC1 | u | 25µM | n | u | n
Cc1ccc(/C=C/C(=O)Nc2ccc(Oc3ccccc3)cc2)o1 | u | 25µM | n | 24µM | n
CCOC(=O)c1c(S(=O)(=O)N2CCCC(C(=O)Nc3ccc(C)cc3C)C2)c(C)n(CC)c1C (stereo unspecified) | n | x | x | x | x
